Screening results from PubChem BioAssay.
This is a sample that favours compounds with a hit; in the whole collection about 5.5% have one here.
RORg inh: ROR gamma (mouse) transcription inhibition. P51450. Drosophila S2 Gal4-RORgamma UAS-luciferase reporter, 20 h. Potency, µM (series often up to 53.6 µM), inactives show top-dose activity change, negative = inhibition, most hits filed as inhibitors. hit rate 5.4% among 310,000. AID 2551; also: % is scaled to controls: 0 for no effect and ±100 for the full control effect; nearly all actives have a fitted effect of over 60% in size
Target sequence (P51450 whole entry, looked up, the tested form may be a part): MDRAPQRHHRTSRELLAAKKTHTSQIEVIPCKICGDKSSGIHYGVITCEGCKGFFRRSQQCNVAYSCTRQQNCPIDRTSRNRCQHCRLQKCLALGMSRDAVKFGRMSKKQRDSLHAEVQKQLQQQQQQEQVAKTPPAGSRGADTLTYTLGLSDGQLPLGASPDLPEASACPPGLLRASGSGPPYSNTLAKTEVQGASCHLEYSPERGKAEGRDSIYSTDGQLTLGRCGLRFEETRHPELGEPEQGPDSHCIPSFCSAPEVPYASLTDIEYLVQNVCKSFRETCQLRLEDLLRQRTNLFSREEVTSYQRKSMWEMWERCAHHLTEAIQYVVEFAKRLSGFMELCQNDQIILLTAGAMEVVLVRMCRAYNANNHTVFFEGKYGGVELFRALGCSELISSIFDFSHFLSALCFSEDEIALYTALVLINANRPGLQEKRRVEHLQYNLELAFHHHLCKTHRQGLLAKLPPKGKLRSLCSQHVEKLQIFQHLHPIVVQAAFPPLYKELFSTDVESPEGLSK
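Using a luciferase readout, inhibitors were identified by reduced reporter activity in Drosophila cells coexpressing a copper-inducible Gal4–ROR gamma fusion and UAS-driven Photinus luciferase, incubated 20 hr after 700 uM copper sulfate.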
uPA surface inh: blocks generation of uPA at the cell surface. cell surface uPA generation assay, qHTS. Potency, µM (titrated, usually from 38.3 µM), without a hit: at the top dose activity change, negative = inhibition, most hits filed as inhibitors. hit rate 0.31% among 330,000. AID 540303; active = well fitted inhibition curve with a large enough effect; inconclusive = small, poorly fitted or top-dose-only effect; inactive = no such curve, though single readings can be large or run the other way; tested in mouse RAW 264.7 cells; also: % is scaled to controls: 0 for no effect and ±100 for the full control effect; nearly all actives have a fitted effect of over 55% in size
BCR signal inh: inhibitors of chronic active B-cell receptor signaling. hit rate 0.05% among 340,000. Potency, µM (titrated, usually from 46.1 µM), for the others: top-dose activity change, negative = inhibition, usual class: inhibitors. AID 493014. ABC-DLBCL IkBa-CBG/CBR reporter, luminescence ratio, 4 h; active = well fitted inhibition curve with a large enough effect in the signal ratio, with a control signal flat, not every such curve was filed as active; inconclusive = small, poorly fitted or top-dose-only effect, or effect the other way, or a change in a side signal; the % refers to the signal ratio;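 also: plate controls were basal doxycycline-induced cells for no effect and cells given 10 µM MG132 for full effect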
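Cell line TMD8 (human ABC DLBCL), stably expressing tet-inducible CBG68-IkBa fusion and CBR; IMDM/0.5% FBS; cpd up to 46 uM; dox induction, 4 h, 37C/5% CO2; dual luminescence; green/red ratio; MG132 control.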
Gal4-VP16 FLuc: Gal4-VP16 reporter inhibition counter-screen | Drosophila S2 Gal4-VP16 UAS-luciferase, luminescence, 20 h | Potency, µM (highest dose often 53.6 µM), without a hit: at the top dose activity, negative = inhibition, actives largely listed as inhibitors | hit rate 3.5% among 310,000;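 also: Gal4-VP16 expression switched on by copper sulfate through the metallothionein promoter; % is scaled to controls: 0 for no effect and ±100 for the full control effect; nearly all actives have a fitted effect of over 50% in size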
Mito fusion act: mitochondrial division inhibition or fusion activation; S. cerevisiae fusion-defective mutant growth rescue, CellTiterGlo 48 h; hit rate 0.23% among 320,000; Potency, µM (titrated, usually from 46.1 µM), inactives show at the highest dose growth rescue (activation), usual class: activators; also: % of control where 0% means no effect; nearly all actives have a fitted effect of over 45% in size
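Luminescent cell viability in 1536-well qHTS format served as the measure of rescued growth in ts fusion-mutant S. cerevisiae cultured on non-fermentable YPEG for 48 hours at 37C.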
a7 integrin act: integrin-mediated muscular dystrophy alleviation activation | alpha7betagal myoblasts, beta-gal FDG fluorescence, 48 h | Potency, µM (highest dose often 38.3 µM), without a hit: at the top dose activation, usual class: activators | hit rate 0.064% among 350,000 | AID 624291;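 also: 100% = response of the positive control SU9516; nearly all actives have a fitted effect of over 60% in size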
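alpha7betagal+/- myoblasts (passage 13, 250/well) treated 48 h at 37C with compounds at 1:260 dilution of DMSO stock. Lysed, then beta-galactosidase activity read as FDG fluorescence (ex 480/em 540) after 30 min, with pre-read for autofluorescence.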
* = called active by the depositor; u = inconclusive; x = not tested or not shown; [ ] = another dose, or the depositor's remark. Unless noted, calls follow the shape of the dose curve; as a rule, active = well fitted curve in the direction sought with a large enough effect; inconclusive = small, poorly fitted or top-dose-only effect, or another doubt; inactive = no such curve, though single readings can be large; an effect the other way counts as inactive or inconclusive. Potency is read from the fitted curve at half-maximal effect.

SMILES	RORg inh	uPA surface inh	BCR signal inh	Gal4-VP16 FLuc	Mito fusion act	a7 integrin act
COc1ccc([N+](=O)[O-])cc1/C=N/NC(=O)CNC(=O)c1cccc(F)c1	10µM*	-5%	0%	u	2%	5%
NCCCCCc1cnc[nH]1	4%	x	x	-4%	x	x
COC(=O)C1=C(C)N(C)C(=O)NC1c1ccc(O)c(OC)c1 (stereo unspecified)	u	14%	-9%	-16%	1%	4%
CCCCCc1ccc(OCCOCCn2c[n+](C)c3ccccc32)c(CCCCC)c1	u	u	u	16µM*	-3%	-70%
CCN=C1S/C(=C\c2cc(Br)c(O)c(OC)c2)C(=O)N1CC	u	-38%	5%	18%	-1%	-41%
CCN(CC)c1ccc(-c2nnc(SCC(=O)Nc3ccccc3C#N)n2-c2ccccc2)cc1	18µM*	-9%	0%	-25%	-2%	-52%
CC1=C/C(=N\NC(=O)c2ccccc2)CC1	13µM*	2%	u	u	-6%	10%
Cc1[nH]nc(-c2ccc(OCc3cnn(-c4ccccc4)c3)c(C)c2O)c1Oc1ccccc1	7.9µM*	2%	u	u	0%	-28%
Cc1cccc(NC(=S)/N=C(\N)Nc2nc(C)c3ccc(C)cc3n2)c1	1µM*	-9%	u	3.5µM*	-2%	-43%
S=C1NC[C@H](Cc2cccc3ccccc23)N1CC1CCCCC1	0.71µM*	15%	-9%	5µM*	-24%	-16%
Cc1cccc(NC(=O)C2CCCN(C(=O)Nc3ccc(F)cc3)C2)c1 (stereo unspecified)	2%	0%	7%	15%	-21%	-6%
O=C(NNC(=S)Nc1ccccc1C(F)(F)F)c1cccnc1	-22%	5%	u	-14%	4%	-9%
COc1ccc(CC(=O)N2N=C(C)CC2(O)C(F)(F)F)cc1OC (stereo unspecified)	u	2%	1%	u	1%	25%
CCN(CC)CCn1c(SCC(=O)Nc2ccc3c(c2)CCC3)nc2ccccc2c1=O	x	-13%	-1%	x	-8%	-8%
O=[N+]([O-])c1cccnc1N1CCC(c2cc(-c3cccc(C(F)(F)F)c3)n[nH]2)CC1	13µM*	1%	21%	u	9%	-42%
C/C(=N\NC(=O)COc1ccccc1-c1ccccc1)c1ccccn1	1.1µM*	7%	u	u	u	-54%
CCc1n[n+](CC(=O)c2ccccc2)c(N)s1	2.8µM*	-16%	u	2.2µM*	8%	-15%
COc1ccc(C2CC(c3ccc(OC)cc3)n3nc(NC(=O)c4cccs4)nc3N2)cc1 (stereo unspecified)	5µM*	x	-1%	u	-1%	43%
O=C(CCSCCC(=O)NN=Cc1ccccc1O)NN=Cc1ccccc1O	x	-6%	x	x	x	0%
O=C(c1cc(NC(=O)C23CC4CC(CC(C4)C2)C3)cc(NC(=O)C23CC4CC(CC(C4)C2)C3)c1)N1CCCCC1	33%	1%	4%	0%	-4%	u
Cn1cccc1/C=N/N1CCN(Cc2cccc3ccccc23)CC1	-11%	1%	2%	2%	-6%	-27%
CNC(=S)N1N=C(c2ccc(Br)cc2)CC1c1ccc(N(C)C)cc1 (stereo unspecified)	u	-1%	1%	0%	23%	0%
CCc1nnc(N/N=C/c2cc(Br)c(O)cc2O)n1N	10µM*	-10%	u	11µM*	-8%	-19%
C(=C\n1nnc2ccccc21)/c1ccccn1	x	u	u	x	-2%	23%
C=CC(=O)O	9%[10 µM]	x	x	-2%	x	x
SMILES	RORg inh	uPA surface inh	BCR signal inh	Gal4-VP16 FLuc	Mito fusion act	a7 integrin act
CCC(C)c1ccc(NC(=S)NC(C)C2CCCO2)cc1 (stereo unspecified)	6.3µM*	13%	-1%	18µM*	-4%	-6%
Cc1ccc(C(=O)NC(=S)N2CCN(c3ccc([N+](=O)[O-])cc3)CC2)cc1	0.71µM*	-3%	u	1µM*	-6%	-2%
CCCCCCc1cc2cc(S(=O)(=O)c3ccc(F)c(Cl)c3)c(=O)oc2cc1O	u	-9%	14%	4µM*	-18%	-24%
CCn1c(NCc2ccco2)nc2c1c(=O)n(C)c(=O)n2C	-31%	-2%	u	-2%	4%	-3%
Cc1cccc(CN2C(=O)c3ccccc3Sc3ccc(C(=O)N4CCCC4)cc32)c1	x	x	-1%	x	x	x
CCNC(=S)NCc1ccc2[nH]c(C)cc2c1	u	-14%	u	10%	-8%	-14%
O=C(CNC(=O)c1ccccc1)N/N=C/c1ccc([N+](=O)[O-])o1	-28%	u	u	18µM*	-7%	-42%
CC(C)(C)c1ccc(/C=N/NC(=S)NC2CCCCC2)cc1	1.1µM*	-2%	6%	3.2µM*	u	-53%
Cc1c(C)c2c(c(C)c1O)CC[C@@](C)(C(=O)O)O2	5%[16.9 µM]	x	x	-14%[17 µM]	x	x
O=c1[nH]c(CN2CCCCC2)nc2c1C1(CCCCC1)Cc1ccccc1-2	-7%	0%	-15%	7%	1%	16%
CC(C)Cn1c2c(c(O)c(C(=O)Nc3ccc(F)cc3)c1=O)CCCC2	5%	3%	u	-12%	3%	-25%
O=C(COc1ccccc1-c1ccccc1)NCCN1C(=O)S/C(=C\c2cccnc2)C1=O	-42%	-3%	-9%	20µM*	0%	-12%
COc1cccc(/C=N/Nc2nc(N3CCCC3)nc(N3CCCC3)n2)c1O	10µM*	2%	u	u	0%	-3%
O=C(COc1ccccc1)N(Cc1cccnc1)c1nc2ccc(Cl)cc2s1	x	x	1%	x	x	x
CC[C@]12CCCN3CCc4c(n(c5ccccc45)C(=O)C1)[C@@H]32	x	3.2µM*	-19%	x	-9%	x
CCOc1ccc(N(CC(=O)Nc2ccc(C)c(C)c2)S(=O)(=O)c2c(C)noc2C)cc1	u	13µM*	8%	u	26%	-9%
CSc1ccccc1NC(=S)Nc1cc(C)cc(C)c1	6.3µM*	0%	0%	14µM*	0%	4%
COC(=O)Cn1c(CN(C)Cc2ccccc2)nc2c1c(=O)n(C)c(=O)n2C	u	u	-1%	13µM*	1%	-24%
COc1ccc(-c2nc3ccc(C)cc3c(=O)o2)cc1OC	8%[1.91 µM]	2%	-1%	17%	0%	13%
Cc1cccc(NC(=S)NC2CC3CCCC(C2)N3Cc2ccco2)c1 (stereo unspecified)	11µM*	u	-2%	u	0%	-34%
COc1ccc(/C=N/NC(=S)NC2CCS(=O)(=O)C2)cc1 (stereo unspecified)	7.1µM*	7%	u	4.5µM*	6%	u
O=C(NCC(c1cccnc1)N1CCN(c2ccc(F)cc2)CC1)OCc1ccccc1 (stereo unspecified)	13µM*	-2%	9%	u	13%	-17%
CCOC(=O)C1(C(C)C)Oc2ccccc2C(c2ccc(OC)cc2)=C1C(=O)OC (stereo unspecified)	37%	x	x	-14%	x	x
CCNc1ncc2nc(-c3ccccc3)c(=O)n(-c3ccc(OC)cc3)c2n1	-4%	x	x	5%	x	x
